Compounds without any hit were thinned out: in the full panel of roughly 79,000, 15% have a hit. Calls of active or inactive are those of the source. No stated cut-off is given here; in the data, active means growth inhibition above about 70%; inactive means the rest. Where a SMILES comes first, the peptide text is derived from it. [ ]: non-standard residue; d: D form. The star is where a group is joined. ξ: configuration not given here. Cbz = O=C(OCc1ccccc1)*; ξNva = CCCC(N)C(=O)O

The nature of this experiment: NCI Yeast Anticancer Drug Screen. Data for the bub3 strain (AID 167). Particulars: S. cerevisiae bub3 mutant strain, at 50.0 µM, stronger effect = higher value. In short, it runs like this: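 Whole-cell yeast assay. The mutant strain was incubated with compounds, and growth inhibition was determined by comparison with vehicle-treated cells.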
For the compound `Cn1nc(Br)c(=O)n(C)c1=O`, the growth inhibition was 1.7% (inactive).

In the case of `O=C(O)[C@H](c1ccccc1)[C@@H](C(=O)O)c1ccccc1`, the growth inhibition was -53.8% (inactive).

In the case of `O=[N+]([O-])/C(C(Cl)=C(Cl)Cl)=C(/Cl)Sc1ccccc1`, the growth inhibition is 89.1% (active).

On to `CSCSCC(CO)NC(=O)/C=C\c1ccccc1` (stereo not given), for which the growth inhibition is 4% (inactive).

As to `COc1cc([C@@H]2c3cc4c(cc3[C@](C)(O)[C@H]3COC(=O)[C@H]23)OCO4)cc(OC)c1OC`, the growth inhibition is 19.1% (inactive).

With `CCN(CC)C(=O)CCC1(C)OCCO1`, the growth inhibition is -13.9% (inactive).

Turning to `CCCCCC(=O)OCCCCCO`, the growth inhibition is 2.6% (inactive).

On to `CC(=O)OCC(OC(C)=O)C(OC(C)=O)C(OC(C)=O)C(OC(C)=O)C(C=O)OC(C)=O` (stereo not given), for which the growth inhibition was -1.25% (inactive).

Regarding `COCCOC(=O)c1ccc(C(N)=NC2CCCCC2)cc1`, the growth inhibition was 8.65% (inactive).

For the compound `CCCCCCCSc1nc2ccc(N=Cc3ccccc3O)cc2s1`, the growth inhibition was -0.9% (inactive).

For the compound `CN(C)C1C(CO)C(CO)C1(C)C` (stereo not given), the growth inhibition was -2.25% (inactive).

With `CSCCCC(N)=O`, the growth inhibition was -10.2% (inactive).

Regarding `C/C(=N/Nc1ccc([N+](=O)[O-])cc1[N+](=O)[O-])C1=CCCCC1`, the growth inhibition is 3.15% (inactive).

Regarding `CCCNC(=O)c1ccccc1O`, the growth inhibition was 0.3% (inactive).

As for `Cc1cc2c(C(C)C)c(O)c(O)c(C=Nc3ccc4ccccc4c3)c2c(O)c1-c1c(C)cc2c(C(C)C)c(O)c(O)c(C=Nc3ccc4ccccc4c3)c2c1O`, the growth inhibition is -4.6% (inactive).

Take `C/C(=N\Nc1ccc([N+](=O)[O-])cc1)C(=O)N(C)Nc1ccccc1`: the growth inhibition is -59.7% (inactive).

On to `CNC(=O)OCc1nc(SC(C)C)n(C)c1COC(=O)NC`, for which the growth inhibition is -18.7% (inactive).

As to `C=C(CO)[C@H]1Oc2ccc(C(C)=O)cc2[C@@H]1O`, the growth inhibition was -10.7% (inactive).

For `c1ccc2c(c1)CCC(C1=NC3CCCCC3N1)=N2` (stereo not given), the growth inhibition is 6.3% (inactive).

As to `CC(C)NC(=O)/C=C/C(=O)O`, the growth inhibition is -11.2% (inactive).

For `COc1cc(OC)c(C2CC(C)(O)Oc3cc4c(cc32)OCO4)c(OC)c1` (stereo not given), the growth inhibition is 22.1% (inactive).

With `CC1N=C(c2ccccc2)SC1C` (stereo not given), the growth inhibition was -11% (inactive).

Consider `COc1cc2ccnc(C#N)c2cc1OCc1ccccc1`, for which the growth inhibition was -14.2% (inactive).

With `O=C1c2c(Cl)cccc2C(c2ccccc2)c2cccc(Cl)c21`, the growth inhibition was 7.35% (inactive).

`CCCC(=O)OC1C(CO)OC(n2cc(F)c(=O)[nH]c2=O)C1F` (stereo not given): the growth inhibition is 3.75% (inactive).

In the case of `CC(=N\N)/C(C)=N/N=C(C)/C(C)=N/N=C(C)/C(C)=N/N=C(C)/C(C)=N/N`, the growth inhibition is -8.35% (inactive).

Take `N#CCCN(CCC#N)c1ccc(/C=C2\N=C(c3cc([N+](=O)[O-])ccc3Cl)N(S(=O)(=O)c3ccccc3)C2=O)cc1`: the growth inhibition was -1.35% (inactive).

As for `Cc1cnc(N/N=C/c2c(CO)cnc(C)c2O)s1`, the growth inhibition was 2.75% (inactive).

Regarding `NC(=O)/C(=N/O)c1ccccc1`, the growth inhibition is -1.2% (inactive).

For the compound `CCCC(NC(=O)CNC(=O)OCc1ccccc1)C(=O)O` (stereo not drawn) (Cbz-Gly-[ξNva]-OH), the growth inhibition was 5.45% (inactive).

As for `CC(=O)ON(C(=O)c1ccccc1)c1ccccc1`, the growth inhibition is 7.05% (inactive).

Regarding `O=C1OCC2=C1C(c1ccc3c(c1)OCO3)c1cc3c(cc1O2)OCO3` (stereo not given), the growth inhibition is -8.6% (inactive).

For `c1ccc(OB(Oc2ccccc2)Oc2ccccc2)cc1`, the growth inhibition is 4.2% (inactive).

On to `O=C(O)c1ccccc1NCn1c(=S)sc2ccccc21`, for which the growth inhibition is 43.8% (inactive).

With `CN=S(=O)(OC/C=C/COS(=O)(=NC)c1ccc(C)cc1)c1ccc(C)cc1` (stereo not given), the growth inhibition was -10.4% (inactive).

For `Nc1ccc2c(c1)C(=O)c1cc(C(=O)O)ccc1-2`, the growth inhibition is 12.8% (inactive).

On to `NC(=S)N1CCCC1`, for which the growth inhibition is 17.6% (inactive).

Consider `Oc1c(Cl)cc(Cl)cc1C1N2CCCCC2C2c3cccn3-c3ccccc3N21` (stereo not given), for which the growth inhibition was 21.2% (inactive).

As for `O=C(c1ccccc1)C1C(/C=C/c2ccccc2)C(C(=O)c2ccccc2)C1/C=C/c1ccccc1` (stereo not given), the growth inhibition is -4.5% (inactive).

On to `COc1ccc(/C=N\O[Si](C)(C)C(C)(C)C)cc1O[Si](C)(C)C(C)(C)C`, for which the growth inhibition was -3.25% (inactive).
